Screening results deposited in PubChem by National Center for Advancing Translational Sciences (NCATS).
This is a sample that favours compounds with a hit; in the whole collection about 19% have one here.
TDP1 cell noCPT: qHTS for Inhibitors of human tyrosyl-DNA phosphodiesterase 1 (TDP1): qHTS in cells in absence of CPT. DT40 Tdp1-/- hTDP1 cells, no CPT, ATP luminescence, 48 h. Potency, µM (highest dose often 46.2 µM), actives largely listed as inhibitors. 420,000 compounds, 15% hits. AID 686978, 2013; also: nearly all actives have a fitted effect of over 55% in size
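Growth of hTDP1-complemented DT40 Tdp1-knockout cells is measured by ATP luminescence after at least 48 hr compound exposure at 37 °C, with DMSO substituting for the 20 nM CPT used in the parallel screen.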
HT1080 IDH1KD tx: kills HT-1080 cells with IDH1 knockdown | HT-1080 IDH1 knockdown viability, ATP luminescence, 48 h | Potency, µM (doses to about 46.1 µM), usual class: cytotoxic | 360,000 compounds, 2% hits
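Assay cells: HT-1080 with IDH1 knockdown, 750 per well, RPMI/5% FBS. Exposure: 48 h at 37 °C following 2 h pre-incubation. Read: CellTiter-Glo luminescence; fitted concentration-response, curve class assigned.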
TDP1 cell CPT: growth inhibition of DT40 Tdp1-/-;hTDP1 cells with camptothecin (screen for TDP1 inhibitors); chicken DT40 Tdp1-/-;hTDP1 cells + 20 nM CPT, ATP luminescence, 48 h; AID 686979; Potency, µM (top dose mostly 46.2 µM), actives largely listed as inhibitors; 420,000 compounds, 12% hits; also: nearly all actives have a fitted effect of over 55% in size
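Chicken DT40 Tdp1-/- cells complemented with human TDP1, 400 cells/well, exposed to compounds plus 20 nM camptothecin for at least 48 h at 37 C; viability read as ATP content by CellTiter-Glo luminescence.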
IL-1B inflam inh: blocks inflammasome-driven IL-1 beta release; activity change, % at 57.5 µM; AID 743279; THP-1 LPS/ATP IL-1B secretion, AlphaLISA, 16 h; stronger effect = lower value; 360,000 compounds, 4.7% hits; in the data active = activity change below about -50%; inconclusive = mostly about -30% to -49%
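Secreted IL-1B measured by AlphaLISA bead assay after 16 h compound exposure of THP-1 cells; compounds (final up to 57.5 uM) added 1 h before LPS (250 ng/mL) and ATP (1.25 mM) stimulation; lower signal means less secretion.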
ELG1 repair inh: ELG1-dependent DNA repair inhibition; Potency, µM (titrated, usually from 46.1 µM), usual class: inhibitors; HEK293T ELG1-luciferase reporter, luminescence, 16 h; DNA damage induced by 5-fluorouridine; 330,000 compounds, 2.3% hits; also: nearly all actives have a fitted effect of over 55% in size
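Reporter activity after DNA damage by 5-fluorouridine is monitored. Compound-treated cells incubate 16 hr at 37 °C, then ONE-Glo is added for 30 min before luminescence reading.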
HT1080-NT tox: kills 2HG-producing HT-1080-NT fibrosarcoma cells. AID 686970. Potency, µM (top dose mostly 46.1 µM), usual class: cytotoxic. 360,000 compounds, 1.6% hits. HT-1080-NT fibrosarcoma viability, CellTiter-Glo ATP luminescence, 48 h;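 also: NT is the 2HG producing partner of a matched IDH1 knockdown line; nearly all actives have a fitted effect of over 55% in size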
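750 cells/well, RPMI + 5% FBS; 2 h settle, compound pin-transfer, 48 h at 37 degrees C. CellTiter-Glo 10 min RT, luminescence. Normalized to DMSO and media-only wells.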
A number is an active result; . = inactive; ? = inconclusive; / = no result given; [ ] = another dose, or the depositor's remark. Unless noted, calls follow the shape of the dose curve; as a rule, active = well fitted curve in the direction sought with a large enough effect; inconclusive = small, poorly fitted or top-dose-only effect, or another doubt; inactive = no such curve, though single readings can be large; an effect the other way counts as inactive or inconclusive.

SMILES | TDP1 cell noCPT | HT1080 IDH1KD tx | TDP1 cell CPT | IL-1B inflam inh | ELG1 repair inh | HT1080-NT tox
COc1cc(OC)c(Nc2ncnc3onc(-c4cccc(Cl)c4)c23)cc1Cl | . | / | . | / | / | /
N#Cc1c(NC(=O)CSc2ncn[nH]2)sc2c1CCCC2 | ? | . | ? | . | . | .
Cc1cccc(NC(=O)C2CCN(S(=O)(=O)c3c(C)c(C)cc(C)c3C)CC2)n1 | 16µM | ? | 15µM | -89 | ? | .
CN(C(=O)CSc1nc(-c2ccccc2)c(-c2ccccc2)o1)C1CCS(=O)(=O)C1 (stereo not given) | ? | . | ? | . | ? | .
O=C(CN1CCN(c2ccccc2Cl)CC1)NC1CCCc2ccccc21 (stereo not given) | ? | . | ? | -59.0 | . | .
CCOc1ccc(NC(=O)c2cc3sc(Cl)cc3n2CC)cc1 | ? | / | . | / | / | /
COc1ccc2ccccc2c1/C=N/NC(=O)c1ccc([N+](=O)[O-])cc1 | . | . | . | . | . | .
Cc1ccc(C2(c3noc(CN(C)Cc4ccccn4)n3)CCCC2)cc1 | 16µM | . | ? | . | . | .
Cc1cc(C)n(Cc2cccc(C(=O)NCC3Cc4cccc(-c5ncccn5)c4O3)c2)n1 (stereo not given) | . | / | .[9.04 µM] | / | / | /
CCOc1cc(CNCCSc2nnnn2-c2ccccc2)cc(Cl)c1OC | 21µM | / | ? | / | / | /
CCOC(=O)C1CC2=C(CC(C)(C)CC2=O)N(CCOC)C1=O (stereo not given) | . | . | . | . | / | .
O=C(Nc1ccc(Cl)cc1)C1CCN(S(=O)(=O)c2ccc(Br)s2)CC1 | 23µM | / | ? | / | / | /
O=C1C=CC2(C=C1)O[C@H](Cc1ccccc1)[C@@H](Cc1ccccc1)O2 | 0.65µM | 1.2µM | 1µM | -100 | / | 3.7µM
COc1ccc(C2=CC(c3c(C)nn(-c4ccccc4)c3Cl)n3nnnc3N2)cc1OC (stereo not given) | 15µM | ? | ? | -67 | ? | ?
COc1ccc(-c2sc(NC(=O)c3ccc(C)cc3)nc2-c2ccc([N+](=O)[O-])cc2)cc1 | ? | . | 23µM | . | . | .
COc1ccc(C2(c3ccc(OC)cc3)NC(=O)N(CC(=O)Nc3ccc(C(=O)N(C)C)cc3)C2=O)cc1 | . | . | . | . | . | .
O=c1c2cc(N3CCOCC3)ccc2[nH]c(=S)n1Cc1ccccc1Cl | . | . | . | . | ? | .
Cn1nnnc1SCCCNCc1ccccc1OCc1ccccc1Cl | 4.61µM | / | 5.17µM | / | / | /
Cc1nc([N+](=O)[O-])c(Br)n1CC(=O)c1ccc(F)cc1 | 16µM | 18µM | ? | -97 | . | ?
CC(C)c1nc2n(n1)C1(CCCCC1)[C@@H]1CCCC[C@@H]1N2 | 23µM | / | ? | / | / | /
CC(C)(C)C(=O)NCCN1C(=O)S/C(=C\c2ccc([N+](=O)[O-])cc2)C1=O | 23.1µM | . | ? | -73.0 | . | .
Fc1ccc(-c2nnc(CN3CCN(c4ncc(C(F)(F)F)cc4Cl)CC3)o2)cc1 | 15µM | ? | 13µM | . | . | .
Cc1cc(S(=O)(=O)Nc2cccnc2)c(C)s1 | . | . | . | . | . | .
CCOc1cccc(CC(=O)N2CCc3c([nH]c4ccccc34)C2c2ccc(Cl)cc2)c1OCC (stereo not given) | 15µM | / | 10µM | / | / | /
COc1ccc2[nH]c(=O)c(CN(CC3CCCO3)C(=S)Nc3ccc(C)cc3)cc2c1 (stereo not given) | 16µM | . | . | . | . | .
SMILES | TDP1 cell noCPT | HT1080 IDH1KD tx | TDP1 cell CPT | IL-1B inflam inh | ELG1 repair inh | HT1080-NT tox
c1cc2c(cc1Cn1cnnn1)OCO2 | . | . | . | . | . | .
O=C(Nc1ccc2nc(SCC(=O)N3CCc4ccccc43)sc2c1)c1ccc(Cl)cc1 | 11.6µM | / | 9.2µM | / | / | /
COc1ccc(-c2nc3nc(C)cc(Nc4cccc(C(F)(F)F)c4)n3n2)cc1 | . | / | . | / | / | /
CC(=O)Nc1cccc(-c2ccnc3c2CC(C)(C(=O)Nc2cccc(NS(C)(=O)=O)c2)O3)c1 (stereo not given) | . | . | . | . | / | .
CCN1CCN(S(=O)(=O)c2ccc(Cl)c(C(=O)NC3CCCCC3)c2)CC1 | . | . | ? | . | . | .
OC(c1ccccc1)(c1ccccc1)c1ccn[nH]1 | . | . | . | . | . | .
C[C@H]1CN(C2CCCCC2)C(=O)[C@@H]1CC(=O)Nc1ccc(Br)cc1 | . | . | . | . | / | .
COc1ccc(OC)c(NC(=O)CSC2=Nc3ccccc3C3=NC(CC(=O)NCc4ccc5c(c4)OCO5)C(=O)N23)c1 (stereo not given) | 23.1µM | / | ? | / | / | /
CC1(C)S[C@@H]2[C@H](NC(=O)C(C(=O)Oc3ccc4c(c3)CCC4)c3ccccc3)C(=O)N2[C@H]1C(=O)O (stereo not given in full) | . | / | . | / | / | /
Cc1cc(-c2csc(N)n2)c(C)n1CCc1ccccc1 | ? | . | 23µM | . | . | .
COc1ccccc1CCC(=O)Nc1nc2ccccc2[nH]1 | 4.1µM | ? | 5.8µM | . | ? | .
O=C(Cn1cc(COc2c(F)c(F)c(Br)c(F)c2F)nn1)c1ccc(O)cc1 | ? | . | ? | . | / | .
O=C(Nc1ccc(Cl)c(S(=O)(=O)N2CCOCC2)c1)c1ccccc1-c1ccc(C(F)(F)F)cc1 | 16.4µM | . | ? | . | 23.1µM | .
COC(=O)CC1C(=O)NCCN1C(=O)CSc1nc2ccccc2s1 (stereo not given) | . | . | . | . | . | .
CCC(=O)N/C(N)=N/c1nc2ccccc2o1 | ? | . | ? | . | ? | .
CCCN(CCC)CCCNC(=O)C1CCCN(Cc2nc(-c3ccc(Cl)cc3)oc2C)C1 (stereo not given) | 9.2µM | / | 12µM | / | / | /
Cc1ccc(-c2nc(-c3ccccn3)no2)cc1 | 8.2µM | 6.5µM | 7.3µM | . | ? | 5.2µM
COc1ccccc1N1CCN(C(=O)c2onc(C)c2Cl)CC1 | ? | ? | ? | . | . | ?
CC1(C(=O)Nc2cccc(C(F)(F)F)c2)Cc2c(-c3cccc(C(F)(F)F)c3)ccnc2O1 (stereo not given) | ? | ? | ? | . | / | ?
CC1(C)CC2CC(C)(CN2Cc2c(O)ccc3ccccc23)C1 (stereo not given) | 13µM | . | ? | . | . | .
Cc1cc(C(C)(C)C)oc1C(=O)N(CC(=O)NC1CCCC1)c1ccc(F)cc1 | 16.4µM | ? | ? | . | . | ?
CCC(C)C(NC(=O)OC(C)(C)C)C(=O)NC(C(=O)N1CCCC1C(N)=O)C(C)CC (stereo not given) | ? | . | . | . | . | .
CC1NC(=O)c2ccccc2-n2c1nc1cc(F)ccc1c2=O (stereo not given) | / | / | / | / | . | /
